For some assays here: Results with a measured potency or affinity are listed apart.
Legend:
Design in all cases: scale not given: direction of the effect not stated beside the values
[1] = target: Protein translocase subunit SecA (Escherichia coli (strain K12)) (UniProt P10408); assay: Assay to Identify E. coli SecA ATPase Inhibitors; type: functional; settings: 30 µM
[2] = target: T1, Ubiquitin-activating enzyme e1, putative (Leishmania donovani (strain BPK282A1)) (UniProt E9BSI1); assay: Leishmania donovani Ubiquitin Activating Enzyme (LdE1); type: functional; settings: 30 µM
T1 sequence (whole entry): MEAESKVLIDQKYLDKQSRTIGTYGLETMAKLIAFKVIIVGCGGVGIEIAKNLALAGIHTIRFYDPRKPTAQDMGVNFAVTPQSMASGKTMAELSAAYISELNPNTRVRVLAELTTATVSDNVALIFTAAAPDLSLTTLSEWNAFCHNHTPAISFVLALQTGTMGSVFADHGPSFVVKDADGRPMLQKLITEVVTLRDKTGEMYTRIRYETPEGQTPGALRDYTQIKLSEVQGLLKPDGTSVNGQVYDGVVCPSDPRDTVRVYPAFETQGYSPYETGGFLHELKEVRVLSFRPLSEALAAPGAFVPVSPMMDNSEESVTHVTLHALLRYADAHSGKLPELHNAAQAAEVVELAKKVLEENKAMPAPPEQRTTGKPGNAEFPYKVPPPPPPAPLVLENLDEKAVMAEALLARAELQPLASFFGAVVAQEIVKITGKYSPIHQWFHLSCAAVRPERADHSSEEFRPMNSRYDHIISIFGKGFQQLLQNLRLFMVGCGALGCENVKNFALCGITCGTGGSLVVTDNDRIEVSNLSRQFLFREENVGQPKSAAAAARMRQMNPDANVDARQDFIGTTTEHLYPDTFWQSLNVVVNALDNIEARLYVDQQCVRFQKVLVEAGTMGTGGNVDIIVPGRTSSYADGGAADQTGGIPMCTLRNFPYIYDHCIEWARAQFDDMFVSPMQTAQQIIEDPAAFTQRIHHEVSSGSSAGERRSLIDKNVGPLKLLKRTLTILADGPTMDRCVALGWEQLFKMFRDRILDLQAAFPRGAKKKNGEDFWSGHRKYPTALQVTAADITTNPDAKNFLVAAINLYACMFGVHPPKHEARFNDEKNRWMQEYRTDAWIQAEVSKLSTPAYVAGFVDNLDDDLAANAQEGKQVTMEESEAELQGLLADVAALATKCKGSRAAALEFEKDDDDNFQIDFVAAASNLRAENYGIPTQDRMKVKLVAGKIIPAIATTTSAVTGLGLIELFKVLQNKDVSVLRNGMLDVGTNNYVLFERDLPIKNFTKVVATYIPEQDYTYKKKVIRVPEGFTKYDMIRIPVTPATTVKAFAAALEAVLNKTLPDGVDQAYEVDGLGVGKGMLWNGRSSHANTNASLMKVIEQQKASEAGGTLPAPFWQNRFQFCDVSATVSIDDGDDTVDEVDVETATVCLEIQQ

[3] = target: AMP-activated protein kinase, AMPK (Homo sapiens) (UniProt P54646+O43741+P54619+Q9UGJ0+Q9Y478+Q13131+Q9UGI9); assay: AMP-dependent Kinase enzyme assay. An in vitro enzyme assay that detects ADP turnover that is directly proportional to AMPK activity. This uses naive AMPK that is activated during the assay with MK-8722; type: functional; settings: 30 µM
[4] = target: Sialic acid-binding Ig-like lectin 9 (Homo sapiens) (UniProt Q9Y336); assay: Hs-Siglec9 ALPHAscreen SOP 20170721; settings: 10 µM
Trypanosoma cruzi = assay: Trypanosoma cruzi phosphomannomutase and mannose-1-phosphate guanylyltransferase assay; type: functional; settings: 10 µM
[5] = target: T2, Arginase-2, mitochondrial (Homo sapiens) (UniProt P78540); assay: in vitro enzyme assay to detect the production of urea directly proportional to the activity of Arginase II; type: functional; settings: 33.3 µM; also: in the data most compounds retested in dose-response had high values
T2 sequence (whole entry): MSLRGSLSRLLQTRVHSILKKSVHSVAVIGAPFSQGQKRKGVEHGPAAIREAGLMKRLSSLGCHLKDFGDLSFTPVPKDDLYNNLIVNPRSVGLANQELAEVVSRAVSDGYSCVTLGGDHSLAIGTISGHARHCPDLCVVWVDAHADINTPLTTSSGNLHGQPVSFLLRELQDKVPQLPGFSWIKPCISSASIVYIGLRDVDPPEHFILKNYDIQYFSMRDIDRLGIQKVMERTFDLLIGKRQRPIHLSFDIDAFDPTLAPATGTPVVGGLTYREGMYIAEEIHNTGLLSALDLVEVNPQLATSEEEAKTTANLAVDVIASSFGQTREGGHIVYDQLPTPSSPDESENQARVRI

[6] = target: T3, Proteasome subunit beta (Trypanosoma cruzi) (UniProt O96673); assay: Trypanosoma cruzi proteasome chymotrypsin-like activity (TcProtChymo) assay.; also: in the data most compounds retested in dose-response had high values; type: functional; settings: 9.37 µM
T3 sequence (whole entry): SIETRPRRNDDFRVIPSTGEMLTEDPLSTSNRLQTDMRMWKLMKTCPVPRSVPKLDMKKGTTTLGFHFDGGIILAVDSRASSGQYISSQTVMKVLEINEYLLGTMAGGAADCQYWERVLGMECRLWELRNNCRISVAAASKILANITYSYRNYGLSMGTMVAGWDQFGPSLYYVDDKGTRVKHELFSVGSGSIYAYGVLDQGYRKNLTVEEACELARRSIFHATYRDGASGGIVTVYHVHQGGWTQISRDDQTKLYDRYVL

Homo sapiens = species on record: Homo sapiens; assay: To identify inhibition of the IFN signalling (Jak-Stat) pathway via expression of an eGFP reporter gene under the control of an IFN-stimulated response element (ISRE) containing MxA promoter.; type: functional; settings: 30 µM
[7] = target: T4, Tyrosyl-tRNA synthetase, putative (Trypanosoma cruzi (strain CL Brener)) (UniProt Q4DSP6); assay: Trypanosoma cruzi tyrosyl tRNA synthetase (TcYRS) _High Tyrosine SOP; type: functional; settings: 30 µM; also: in the data most compounds retested in dose-response had high values
T4 sequence (whole entry): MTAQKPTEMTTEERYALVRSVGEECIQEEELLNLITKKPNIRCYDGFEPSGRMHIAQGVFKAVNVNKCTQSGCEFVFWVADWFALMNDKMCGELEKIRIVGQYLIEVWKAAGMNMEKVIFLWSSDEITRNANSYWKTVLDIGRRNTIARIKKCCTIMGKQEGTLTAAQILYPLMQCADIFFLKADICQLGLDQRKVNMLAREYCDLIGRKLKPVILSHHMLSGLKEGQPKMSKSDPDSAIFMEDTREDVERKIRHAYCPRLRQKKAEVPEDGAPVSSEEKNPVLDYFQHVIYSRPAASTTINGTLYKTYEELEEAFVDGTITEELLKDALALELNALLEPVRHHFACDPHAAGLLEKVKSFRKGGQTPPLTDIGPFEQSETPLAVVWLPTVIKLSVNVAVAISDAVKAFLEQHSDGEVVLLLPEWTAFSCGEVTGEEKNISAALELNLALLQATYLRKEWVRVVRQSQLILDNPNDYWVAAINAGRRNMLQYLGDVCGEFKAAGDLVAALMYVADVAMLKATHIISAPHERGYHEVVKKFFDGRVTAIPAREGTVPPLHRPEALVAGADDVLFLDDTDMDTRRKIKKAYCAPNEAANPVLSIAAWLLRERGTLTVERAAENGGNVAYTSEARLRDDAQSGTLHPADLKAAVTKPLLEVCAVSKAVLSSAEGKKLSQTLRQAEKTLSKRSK

[8] = target: T4, Tyrosyl-tRNA synthetase, putative (Trypanosoma cruzi (strain CL Brener)); assay: Trypanosoma cruzi tyrosyl tRNA synthetase (TcYRS) SOP; type: functional; settings: 30 µM
[9] = target: Chromo domain-containing protein 1 (Saccharomyces cerevisiae (strain ATCC 204508 / S288c) (Baker's yeast)) (UniProt P32657); assay: ScCHD-1 Enzyme Inhibition Assay; type: functional; settings: 30 µM; also: in the data most compounds retested in dose-response had high values
Sequence of Chromo domain-containing protein 1 (Saccharomyces cerevisiae (strain ATCC 204508 / S288c) (Baker's yeast)) (P32657 whole entry, the tested form may be a part): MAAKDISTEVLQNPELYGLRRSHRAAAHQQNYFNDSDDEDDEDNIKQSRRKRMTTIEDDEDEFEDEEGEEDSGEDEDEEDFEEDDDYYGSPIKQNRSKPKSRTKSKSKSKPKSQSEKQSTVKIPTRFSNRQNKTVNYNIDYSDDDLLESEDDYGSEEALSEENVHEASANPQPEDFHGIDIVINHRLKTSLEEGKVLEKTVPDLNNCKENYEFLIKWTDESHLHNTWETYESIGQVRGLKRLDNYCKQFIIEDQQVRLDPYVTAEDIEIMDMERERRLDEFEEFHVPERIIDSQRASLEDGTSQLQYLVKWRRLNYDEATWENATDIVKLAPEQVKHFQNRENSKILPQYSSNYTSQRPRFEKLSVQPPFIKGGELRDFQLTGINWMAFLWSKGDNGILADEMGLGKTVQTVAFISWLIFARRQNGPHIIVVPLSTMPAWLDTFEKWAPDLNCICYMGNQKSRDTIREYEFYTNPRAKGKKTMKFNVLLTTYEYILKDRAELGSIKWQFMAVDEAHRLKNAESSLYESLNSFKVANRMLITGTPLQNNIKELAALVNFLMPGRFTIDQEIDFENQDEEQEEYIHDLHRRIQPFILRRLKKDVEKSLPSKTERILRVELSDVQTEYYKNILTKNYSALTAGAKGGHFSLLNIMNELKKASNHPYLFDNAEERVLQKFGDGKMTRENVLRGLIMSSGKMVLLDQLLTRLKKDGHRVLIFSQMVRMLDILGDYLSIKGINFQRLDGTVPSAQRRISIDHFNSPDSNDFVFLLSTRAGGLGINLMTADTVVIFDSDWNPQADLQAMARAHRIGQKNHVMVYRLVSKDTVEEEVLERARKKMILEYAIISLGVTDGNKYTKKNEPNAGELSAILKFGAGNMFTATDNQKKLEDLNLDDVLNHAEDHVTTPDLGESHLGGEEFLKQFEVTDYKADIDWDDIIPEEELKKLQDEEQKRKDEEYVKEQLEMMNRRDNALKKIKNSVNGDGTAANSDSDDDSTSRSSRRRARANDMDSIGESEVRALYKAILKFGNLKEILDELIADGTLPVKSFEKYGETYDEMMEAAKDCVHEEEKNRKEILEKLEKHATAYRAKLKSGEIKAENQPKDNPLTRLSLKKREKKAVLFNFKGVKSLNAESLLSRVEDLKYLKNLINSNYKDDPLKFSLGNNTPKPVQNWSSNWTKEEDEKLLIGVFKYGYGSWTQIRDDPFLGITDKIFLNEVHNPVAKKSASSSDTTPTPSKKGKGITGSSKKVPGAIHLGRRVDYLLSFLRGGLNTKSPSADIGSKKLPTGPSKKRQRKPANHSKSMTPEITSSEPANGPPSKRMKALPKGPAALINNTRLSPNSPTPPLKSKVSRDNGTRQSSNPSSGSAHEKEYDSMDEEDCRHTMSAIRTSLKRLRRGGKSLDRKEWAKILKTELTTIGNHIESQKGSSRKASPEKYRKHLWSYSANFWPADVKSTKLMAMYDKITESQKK

Sequence of Protein translocase subunit SecA (Escherichia coli (strain K12)) (P10408 whole entry): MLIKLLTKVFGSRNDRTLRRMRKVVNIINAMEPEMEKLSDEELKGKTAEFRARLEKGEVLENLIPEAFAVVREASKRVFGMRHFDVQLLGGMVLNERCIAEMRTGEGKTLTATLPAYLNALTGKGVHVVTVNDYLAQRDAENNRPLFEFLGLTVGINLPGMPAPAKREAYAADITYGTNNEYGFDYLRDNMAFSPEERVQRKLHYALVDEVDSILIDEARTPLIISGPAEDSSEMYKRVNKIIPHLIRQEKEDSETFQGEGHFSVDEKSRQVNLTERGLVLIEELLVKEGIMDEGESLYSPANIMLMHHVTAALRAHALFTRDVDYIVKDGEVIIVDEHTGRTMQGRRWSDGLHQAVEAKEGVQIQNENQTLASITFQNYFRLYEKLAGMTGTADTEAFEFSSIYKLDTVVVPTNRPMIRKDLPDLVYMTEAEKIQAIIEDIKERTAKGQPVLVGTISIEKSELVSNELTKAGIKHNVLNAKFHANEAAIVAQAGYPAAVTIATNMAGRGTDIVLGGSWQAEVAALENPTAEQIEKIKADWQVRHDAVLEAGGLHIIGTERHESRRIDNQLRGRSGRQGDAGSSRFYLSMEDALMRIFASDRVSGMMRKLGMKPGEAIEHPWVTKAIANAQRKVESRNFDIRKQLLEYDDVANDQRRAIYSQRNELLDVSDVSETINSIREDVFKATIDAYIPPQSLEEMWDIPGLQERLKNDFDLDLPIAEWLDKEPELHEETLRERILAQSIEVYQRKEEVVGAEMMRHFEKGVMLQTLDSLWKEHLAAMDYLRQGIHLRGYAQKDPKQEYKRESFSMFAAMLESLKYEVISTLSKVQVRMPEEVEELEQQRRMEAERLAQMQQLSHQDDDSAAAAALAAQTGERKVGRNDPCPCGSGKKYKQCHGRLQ
Sequence of Sialic acid-binding Ig-like lectin 9 (Homo sapiens) (Q9Y336 whole entry): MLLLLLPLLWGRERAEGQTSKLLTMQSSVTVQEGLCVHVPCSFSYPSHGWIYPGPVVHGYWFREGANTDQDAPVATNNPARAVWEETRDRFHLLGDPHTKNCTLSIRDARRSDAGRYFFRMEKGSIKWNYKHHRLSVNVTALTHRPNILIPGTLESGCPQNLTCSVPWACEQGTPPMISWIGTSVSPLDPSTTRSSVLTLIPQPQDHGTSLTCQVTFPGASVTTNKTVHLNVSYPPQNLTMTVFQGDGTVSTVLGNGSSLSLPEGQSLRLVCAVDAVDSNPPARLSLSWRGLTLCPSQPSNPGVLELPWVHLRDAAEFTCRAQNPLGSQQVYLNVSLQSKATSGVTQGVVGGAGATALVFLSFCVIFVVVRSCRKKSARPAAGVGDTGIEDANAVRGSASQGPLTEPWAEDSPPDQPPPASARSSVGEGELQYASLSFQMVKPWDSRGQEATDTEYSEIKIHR

Row | SMILES | Percent Effect [1] | Percent Effect [2] | Percent Effect [3] | Percent Effect [4] | Percent Effect (Trypanosoma cruzi) | Percent Effect [5] | Percent Effect [6] | Percent Effect (Homo sapiens) | Percent Effect [7] | Percent Effect [8] | Percent Effect [9]
1 | Cn1ccnc1COc1ccc(CO)cc1 | -1.04% | 5.2% | -1.87% | -8.74% | -5.06% | 8.19% | 6.59% | 36.8% | 3.88% | 14.6% | -8.46%
2 | Cc1ccc(C(=O)NCCCNS(C)(=O)=O)c(=O)[nH]1 | -3.74% | 16.2% | -2.72% | 4.72% | 2.54% | 5% | 22.4% | -1.74% | 10.9% | 18.3% | -7.91%
3 | Cc1nc(C(C)C)sc1C(=O)NS(=O)(=O)c1ccc(C#N)cc1 | -1.22% | 8.11% | -3.43% | 18.3% | 5.99% | 9.52% | 11.9% | -9.57% | 4.76% | 9.76% | -5.85%
4 | Cc1nccn1C1CCCN(C(=O)c2cc(O)nc3ccccc23)C1 (configuration not stated) | -2.57% | 12.7% | -7.86% | 5.85% | -1.98% | -4.18% | -4.34% | -4.23% | 6.4% | 13.9% | -5.76%
5 | O=C(Nc1ccnc(OC2CCOC2)c1)C1CCC1 (configuration not stated) | -2.23% | -4.17% | -0.181% | 4.31% | -6.32% | 1.32% | 13.3% | 5.01% | -2.1% | -5.13% | 6.48%
6 | CCN1CCN(C2CCN(Cc3ncc(C(C)(C)C)o3)CC2)C1=O | -2.95% | -7.79% | 6.42% | 7.85% | 1.47% | -1.47% | 7.2% | -13.2% | 6.67% | 7.06% | -19.1%
7 | O=C(CCc1ccccn1)N1CCc2cc(Cl)cc(Cl)c2C1 | -0.0645% | 7.79% | 5.1% | 1.57% | -9.34% | -17.9% | 15% | 47.7% | -1.07% | -3.7% | -2.98%
8 | N#Cc1cccnc1NCCNC(=O)N1CCCSCC1 | -3.35% | 2.7% | -4.19% | 3.38% | 8.11% | -2.38% | 14.3% | -19.3% | 3.7% | 12.2% | -6.59%
9 | Cc1nnn2c1COCC(CNC(=O)c1ccc3[nH]ccc3c1)C2 (configuration not stated) | -2.29% | 13% | -0.0167% | 8.82% | 9.73% | -46.9% | 18.1% | 14.9% | 6.45% | 13.6% | -3.15%
10 | OC(COc1ccccc1)CN1CCC(c2ccn[nH]2)CC1 (configuration not stated) | -2.35% | 15.2% | -5.68% | 0.333% | -4.82% | 3.04% | 2.05% | -21.8% | 2.46% | 13.9% | -2.28%
11 | CCOc1ccc(Cl)c(C(=O)N2CCN(c3cnccn3)CC2)n1 | -4.82% | 23.4% | -2.68% | 6.96% | 8.43% | 1.42% | 15.5% | 17.5% | 10.7% | 24.4% | -12.4%
12 | Cc1c(I)cccc1C(=O)NCC1(CO)CC1 | -4.35% | 13.5% | -3.32% | 13.5% | 7.14% | 0.952% | 1.38% | -9.36% | 0.529% | 14.6% | -4.29%
13 | O=C(c1ccc(=O)[nH]n1)N1CC(c2nc(Cc3ccccc3)no2)C1 | -2.52% | 8.22% | -1.62% | 7.99% | 3.33% | 20.9% | 14.4% | 0.0834% | 6.45% | 20% | -5.6%
14 | N#Cc1ccc(NCCNc2ccc(C(F)(F)F)cn2)nc1 | -2.89% | 7.89% | 4.53% | 10.9% | 3.01% | -1.53% | 10.7% | 104% | 8.33% | 24.4% | 2.5%
15 | CCCOCCN1CCC2(CC1)CC(c1ccccc1)C(=O)N2C (configuration not stated) | 6.56% | 5.33% | -0.289% | -1.03% | -9.45% | -4.69% | 18.8% | 48.6% | -2.73% | 1.24% | -5.61%
16 | CS(=O)(=O)N1CCCC12CCCN(S(=O)(=O)c1cc(F)cc(F)c1)C2 (configuration not stated) | -5.6% | -8.11% | 3.16% | -10% | -3.23% | -2.23% | 10% | 14.4% | 0% | -1.24% | -0.985%
17 | COc1ccc(F)c(CN2CCC(c3cc(O)nc(C)n3)C2)c1 (configuration not stated) | -8.36% | 23% | -0.897% | -0.78% | 5.93% | -3.94% | 15.3% | 11.7% | 5.38% | 14.3% | -15%
18 | CN(C)CC1CN(c2ncnc3[nH]ccc23)CCO1 (configuration not stated) | -5.15% | 16.5% | 22% | 2.27% | 0.103% | -1.94% | 13.9% | 28.5% | 7.29% | 15.2% | -33%
19 | COc1c(C)cnc(CN2CCC(N(C)C(C)C(N)=O)CC2)c1C (configuration not stated) | -2.36% | 13% | 3.82% | -8.74% | -3.56% | -0.712% | 8.95% | 42.8% | 8.74% | 14.6% | -7.36%
20 | CC(C)c1nccn1C1CCCN(C(=O)c2cccc3c2OCO3)C1 (configuration not stated) | 1.99% | -46% | -3.6% | 9.39% | 2.55% | -5.61% | 2.16% | 9.02% | 2.46% | 11.1% | -2.9%
21 | NC(=O)C1CCN(c2nc3nccc(-c4ccccc4)c3c(=O)[nH]2)CC1 | -4.01% | 2.74% | -6.46% | 3.02% | 6.75% | -7.19% | 14.8% | 5.49% | 1.04% | 6.17% | -5.09%
22 | CN(C)CCO[C@H]1CN(Cc2cccc(C#N)c2)[C@@H]2COC[C@H]12 | -3.05% | 5.33% | 0.409% | 2.27% | 2.32% | -44.6% | 9.91% | -12.1% | 6.25% | 17.5% | -5.99%
